Reference: PubChem BioAssay AID1117319 (Southern Research Institute, 2015)
Several values for one entry are separate records, joined by “and”; a condition that tells them apart may be missing. Equal values may be shown once. In all, about 260,000 compounds went through this assay and about 1,500 (0.58%) were called active. Not shown: some 5% with an inconclusive outcome.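 The calls were made as follows: active = inhibition above a set limit at one or more doses, reproduced on every date tested; inconclusive = results disagree between test dates, or hit never tested in dose response; inactive = the rest.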 Not all results are given here. Measured potencies and affinities stand elsewhere.

target: Virion infectivity factor (Human immunodeficiency virus type 1 group M subtype B (isolate BH10)) + Virion infectivity factor (Human immunodeficiency virus type 1 group M subtype B (isolate BRU/LAI)) + Virion infectivity factor (Human immunodeficiency virus type 1 group M subtype B (isolate PCV12)) + Virion infectivity factor (Human immunodeficiency virus type 1 group M subtype B (isolate HXB2)) + DNA dC->dU-editing enzyme APOBEC-3G (Homo sapiens) (UniProt P69720+P69721+P69722+P69723+Q9HC16); test: HIV-1 Vif–A3G interaction blockers – biochemical, TR-FRET, GST-Vif 1-94, biotin-A3G peptide, dose response retest, primary screen (AID 1117319); conditions: TR-FRET GST-Vif / biotin-A3G peptide binding; hits give high values;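 also: Vif residues 1-94 fused to GST binding biotinylated APOBEC3G peptide 110-148; 0% = full assay without inhibitor and 100% = GST in place of GST-Vif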

inhibition, inactive:
CSCCC(NC(=O)c1ccccc1)C(=O)N/N=C(\C)c1ccccc1 (stereo not given) -5.06%
Cc1ccc(NS(=O)(=O)c2cc(N)ccc2Cl)c(C)c1 28.9%
Cc1ccc(Nc2ccc(C(=O)O)cc2N)cc1 15%
Nc1cccc(Nc2ccccc2)c1 1.33%
Nc1cc(C(=O)O)ccc1Nc1ccccc1 13%
Cc1ccc(-n2cc(-c3ccccc3)c3c(NN4CCOCC4)ncnc32)cc1 21%
COc1cc2nc(N(CCN(C)C)C(=O)c3ccc4ccccc4c3)sc2cc1OC -3.84%
O=C1COc2ccc(C(=O)COC(=O)Cc3ccc(F)cc3)cc2N1 -9.09%
Nc1c(C(=O)OCC(=O)Nc2ccc(Cl)cc2[N+](=O)[O-])[nH]c(=O)[nH]c1=O -3.88%
CCc1cc2cc(C)ccc2nc1SCC(=O)N1CCN(C(=O)c2ccco2)CC1 3.37%
CCc1cc2cccc(C)c2nc1SCC(=O)N1CCN(C(=O)c2ccco2)CC1 5.89% and -1.51%
Cc1cccc(N2CCN(C(=O)c3ccccc3NC(=O)C3=CSCCO3)CC2C)c1 (stereo not given) 0.87%
Cc1cc(=O)[nH]c2c3ccccc3nn12 -4.45%
CCOc1ccc(C2C(C(=O)OC)=C(C)N=C3SCCC(=O)N32)cc1OCC (stereo not given) -1.89%
CC(C)C(NCc1c(Cl)cccc1Cl)C(=O)O (stereo not given) -1.01%
c1ccc(COn2c(-c3ccccc3)nc3c2CCc2nonc2-3)cc1 -7.03%
COn1c(-c2ccccc2)nc2c1CCc1c-2no[n+]1[O-] 3.61%
Cc1c(C(=O)O)oc2c1C(=O)CC(C)(C)C2 -2.53%
CC1CC(C)CN(CC(C)(C)NS(=O)(=O)c2ccccc2)C1 (stereo not given) 17.8%
O=C1C2C3C=CC(CC3)C2C(=O)N1c1ccc(Cl)cc1 (stereo not given) 1.42%
CCN(CC)C(=O)[C@H]1C[C@H](CC(=O)NC(C)(C)C)C(=O)N2CCc3c([nH]c4cc(CCC(=O)N(C)C)ccc34)[C@]12C -0.23%
Cc1c(NS(=O)(=O)c2ccc(Cl)c(C(=O)OC(C)C(=O)NCc3ccco3)c2)c(=O)n(-c2ccccc2)n1C (stereo not given) 5.59%
O=C(COC(=O)Cc1ccc(Cl)c(Cl)c1)NCc1ccco1 7.25%
CC(C)(Oc1ccc(Cl)cc1)C(=O)NCC(c1ccco1)N1CCCCC1 (stereo not given) 1.39%
O=C(COC(=O)Cc1ccc(F)cc1)NCc1ccco1 -14.6%
COc1cccc(OC)c1C(=O)OCC(=O)NCc1ccco1 5.04%
COC(=O)CNC(=O)C(C)(C)Oc1ccc(Cl)cc1 -6.52%
COc1ccccc1OCC(=O)NCc1ccco1 8.05%
CNC(=S)N1CCN(c2ccc(Cl)c(Cl)c2)CC1 1.98%
O=C1CSC(c2ccc(Cl)c(Cl)c2)N1c1nccs1 (stereo not given) 2.94%
CN(C)C(=O)c1ccc(NC(=O)CSc2nnc(-c3ccc4c(c3)OCO4)o2)cc1 1.62%
C/C(=N\Nc1ccc(F)cc1)c1ccc(N2CCOCC2)c(F)c1 6.07%
CC(=O)c1ccc(NC(=O)c2cnsn2)cc1 4.53%
CCN(CC)C(=O)[C@H]1C[C@H](CC(=O)NCCc2ccccn2)C(=O)N2CCc3c([nH]c4cc(CCC(=O)N(C)C)ccc34)[C@]12C 17.5%
CCNC(=S)N/N=C/c1c(C)nn(-c2cccc(Cl)c2)c1Cl 5.39%
CC(=O)C1=C(C)OC(N)=C(C#N)C1c1cc2cc(C)c(C)cc2nc1Cl (stereo not given) 9.71%
CC(=O)C1=C(C)OC(N)=C(C#N)C1c1cc2cccc(C)c2nc1Cl (stereo not given) -1.1%
COc1ccc2nc(NC(=O)C3CCN(C(=O)c4ccc(F)cc4)CC3)sc2c1 -12.6%
CCc1oc(C(=O)OC)cc1CSC(=N)N -0.44%
Cc1cc2ccccn2c1C(=O)c1nc(NCc2ccccc2)ncc1Cl -3.29%
COc1cccc(C(=O)OCC(=O)Nc2ccc3c(c2)OCCO3)c1 -5.71%
CSc1ncccc1C(=O)OCC(=O)NC(=O)NCCC(C)C -2.12%
O=C(NCC(c1cccs1)N1CCOCC1)c1ccc(Br)o1 (stereo not given) 22.6%
CC(=O)Nc1ccc(S(=O)(=O)Nc2nccs2)cc1 -1.8%
COc1ccc(-c2nnc(Nc3ccc(S(=O)(=O)Nc4nccs4)cc3)c3ccccc23)cc1 12.6%
COC(=O)[C@H](C)NC(=O)Nc1ccccc1C(F)(F)F 8.61%
CNC(=O)C12CCC(C)(c3nc4cc(C)c(C)cc4nc31)C2(C)C (stereo not given) 2.01%
CCOC(=O)C1CCN(Cc2cnc(Oc3ccc(C(C)(C)C)cc3)s2)CC1 28.3%
CCOC(=O)C1CCN(Cc2cnc(Oc3ccc(N)cc3)s2)CC1 3.48%
Cc1cc(CNC(=O)CCc2nnc(CCCCc3ccccc3)o2)nn1C -5.35%
CN(C)c1ccc(C(=O)c2ccc(O)cc2O)cc1 -0.42%
Cc1ccc(-c2cc(Cc3ccc(N(C)C)cc3)c(=O)[nH]n2)cc1 -0.03%
O=C(Nc1ccc(Cl)cc1)C(c1ccccc1)N(CCO)CCO (stereo not given) -1.42%
COC(=O)c1ccc(CSc2nnc(-c3ccccc3)n2C)o1 2.37%
O=C(O)c1ccc(C(=O)c2cc([N+](=O)[O-])cc([N+](=O)[O-])c2)cc1 -9.99%
O=C(O)c1ccc(S(=O)(=O)c2ccccc2C(=O)O)c([N+](=O)[O-])c1 -4.06%
Cc1cc(C(=O)Nc2ccccc2Cc2ccccc2)no1 -1.05%
Cc1sc(NC(=O)c2cccs2)c(C(=O)OC(C)C)c1C 2.47%
CCOC(=O)c1c(NC(=O)c2cccs2)sc(C)c1CC -1.19%
O=C(O)/C(=C/c1ccc(Cl)c([N+](=O)[O-])c1)c1ccc(S(=O)(=O)N2CCCCC2)s1 19.6%
